An excerpt weighted towards active compounds, which were near 3.6% of everything screened.
BoNT F protease – BoNT F light chain protease inhibition; Multiplex microsphere protease cleavage assay, flow cytometry; inhibition, % at 10 µM; 0.22% of 360,000 active; AID 588497; in the data active = inhibition above about 35%, passing the limit was not always enough; inconclusive = no clear call, values can overlap the other calls
Bead autofluor – flagged as autofluorescent in microsphere protease counterscreen; compound autofluorescence counterscreen, microsphere flow cytometry; stronger effect = higher value; fluorescence intensity (test concentration not listed); 3.1% of 360,000 active; AID 624483; in the data active = fluorescence intensity above about 16000; inconclusive = no clear call, values can overlap the other calls
Anthrax LF prot – anthrax lethal factor protease inhibition; P15917; multiplex microsphere protease cleavage assay, LF; inhibition, % at 10 µM; 0.12% of 360,000 active
BoNT A protease – BoNT A light chain protease inhibition. multiplex microsphere protease substrate cleavage, flow cytometry. inhibition, % at 10 µM. 0.17% of 360,000 active
BJeLR viability – kills HRASV12-expressing BJeLR cells | AID 1554 | 0.17% of 300,000 active | inhibition, % (concentration not given with the values) | BJeLR (HRASV12) viability, CellTiter-Glo ATP luminescence, 48 h; in the data active = inhibition above about 50%; inconclusive = no clear call, values can overlap the other calls
SARS 3CLpro inh-1 – SARS-CoV 3CLpro protease inhibition; P0C6X7; recombinant SARS-CoV 3CLpro, quenched FRET peptide cleavage; inhibition, % at 6 µM; 0.14% of 290,000 active; AID 1706; in the data active = inhibition above about 12%
SARS 3CLpro inh-2 – confirmation of SARS coronavirus 3C-like protease inhibitors; shares compounds with SARS 3CLpro inh-1; inhibition, % at 6 µM; 36% of 380 active; QFRET protease activity assay, 3CLpro; in the data active = inhibition above about 13%
Large screens that a line does not name were inactive (follow-up assays come after a bar, where shown). Cut-off read from the data, not from the text of the source, unless noted: active = inhibition above about 30%; inconclusive = no clear call, values can overlap the other calls; inactive = below that.

CC(C)(C)OC(=O)NCCC(=O)Oc1ccc2ccc(=O)oc2c1	SARS 3CLpro inh-1 29 | SARS 3CLpro inh-2 59
CCOC(=O)N1CCN(C(=O)c2ccc(N(Cc3ccc(C)cc3)S(C)(=O)=O)cc2)CC1	Bead autofluor 23851
O=C(O)C1CCCN1S(=O)(=O)c1ccc2[nH]c(=O)c(=O)[nH]c2c1 (stereo not given)	Bead autofluor 25018
O=C(Oc1ccc(Br)cc1C(=O)/C=C/c1ccccc1F)c1ccco1	SARS 3CLpro inh-1 22 | SARS 3CLpro inh-2 43
O=C(CN1CCN(S(=O)(=O)c2ccccc2)CC1)NCCc1ccccc1	none
CC(=O)Nc1ccc(C(=O)N2CCCCC2c2cc(C(=O)NCc3cccnc3)no2)cc1 (stereo not given)	none (no result: BJeLR viability, SARS 3CLpro inh-1)
Cc1nnc(SC(=O)N2c3ccccc3Sc3ccccc32)s1	SARS 3CLpro inh-1 24 | SARS 3CLpro inh-2 38
N#Cc1c(NC(=S)NC(=O)c2ccccc2)sc2c1CCC2	SARS 3CLpro inh-1 21 | SARS 3CLpro inh-2 inactive
Cc1nnc(SCC(=O)NCC2CCCO2)n1Cc1ccccc1 (stereo not given)	none (no result: BJeLR viability, SARS 3CLpro inh-1)
Cc1ccc(C)c(S(=O)(=O)N2CCN(C(=O)c3ccc(N4CCCC4)c([N+](=O)[O-])c3)CC2)c1	SARS 3CLpro inh-1 13 | SARS 3CLpro inh-2 inactive
CC(=O)Nc1ccc(NC(=O)CSc2nnc(CC(C)O)n2-c2ccccc2)cc1 (stereo not given)	BoNT F protease inconclusive
CC(C)c1ccc(N(C(=O)c2csnn2)C(C(=O)NC2CCCC2)c2cccnc2)cc1 (stereo not given)	SARS 3CLpro inh-1 15 | SARS 3CLpro inh-2 20
Cc1cc2nc(-c3ccccn3)c(-c3ccccn3)nc2cc1C	none
O=C(C1CCCCC1)N1CCN(S(=O)(=O)c2cccc([N+](=O)[O-])c2)CC1	none
COc1ccc(NC(=O)COC(=O)c2ccc(OCc3c(C)noc3C)cc2)cc1OC	Bead autofluor 21341
COc1ccc(/C=N/OCc2nc3c4c(ncn3n2)Oc2ccc3ccccc3c2C4c2ccccc2)cc1 (stereo not given)	Bead autofluor 23152
O=c1cc(-c2ccccc2)oc2cc(O)ccc12	none (no result: BJeLR viability, SARS 3CLpro inh-1)
Cc1ccc(NCCC(=O)c2ccc(Cl)c(Cl)c2)cc1	Bead autofluor 23171, BoNT A protease inconclusive
O=C(CCNC(=O)c1ccc(Br)o1)NCc1ccccc1Cl	none
Cc1cccc(N2CCN(c3nc4ccc(Cl)cc4n4cnnc34)CC2)c1C	none
CC(NC(=O)CCl)c1ccc(Cl)c(Cl)c1 (stereo not given)	SARS 3CLpro inh-1 20 | SARS 3CLpro inh-2 40
Cc1ccc(-n2c(Cc3cccn3C)nnc2SCC(=O)Nc2ccc3c(c2)OCO3)cc1	Bead autofluor 24086, SARS 3CLpro inh-1 14 | SARS 3CLpro inh-2 inactive
CCc1ccc(NCc2nc(-c3ccccc3)no2)cc1	none
CC1=Nc2cccc3cccc(c23)N1C	SARS 3CLpro inh-1 13 | SARS 3CLpro inh-2 inactive
Cc1ccc2[nH]c3c(c2c1)CCCC3=O	none
CCOC(=O)c1cnn(-c2cc(C(C)(C)C)nc3c(-c4ccccc4)c(C)nn23)c1N	Bead autofluor 26542, BoNT A protease inconclusive
O=C(/C=C/c1c(F)cccc1Cl)Nc1cccnc1	BoNT F protease inconclusive, SARS 3CLpro inh-1 20 | SARS 3CLpro inh-2 16
Cc1c(NC(=O)CSc2nnnn2-c2ccc(F)cc2)c(=O)n(-c2ccccc2)n1C	none
CC(C)Oc1cc(NC(=O)CSCC(=O)Nc2cccc(C(F)(F)F)c2)c(Cl)cc1Cl	SARS 3CLpro inh-1 17 | SARS 3CLpro inh-2 inactive
COc1ccc(Nc2oc(COc3ccc(C)cc3)nc2C#N)cc1	SARS 3CLpro inh-1 13 | SARS 3CLpro inh-2 inactive
CCN(c1ccc(OC)cc1)S(=O)(=O)c1nnc(NC(=O)COc2ccc(C)cc2)s1	SARS 3CLpro inh-1 13 | SARS 3CLpro inh-2 inactive
O=C(CN1C(=O)c2ccccc2C1=O)Oc1ccc(F)cc1	SARS 3CLpro inh-1 13 (no result: BoNT F protease, Bead autofluor, Anthrax LF prot, BoNT A protease) | SARS 3CLpro inh-2 inactive
CSc1cccc(NC(=O)Cc2ccccc2[N+](=O)[O-])c1	SARS 3CLpro inh-1 14 | SARS 3CLpro inh-2 inactive
NC(=O)CCn1c(C(=O)c2ccc(Cl)cc2)c2ccccc2[n+]1[O-]	SARS 3CLpro inh-1 46 | SARS 3CLpro inh-2 48
O=C(CC(=O)c1ccccc1)Nc1ccccc1C(F)(F)F	none
COc1cccc(-c2nn(-c3ccccc3)cc2/C=C(/NC(=O)c2ccccc2)C(=O)O)c1	none
CC(OC(=O)C1CC1)C(=O)Nc1ncc(Cl)cc1Cl (stereo not given)	none (no result: BJeLR viability, SARS 3CLpro inh-1)
COc1cccc(C#Cc2cnc3c(c2)C(=O)N([C@@H](C)CO)C[C@H](C)[C@H](CN(C)C(=O)C2CCC2)O3)c1	none (no result: BJeLR viability, SARS 3CLpro inh-1)
COc1ccccc1C1c2ccc3ccccc3c2Oc2ncn(CCN(C)C)c(=N)c21 (stereo not given)	none
COc1ccc(-n2c(SCC(=O)NCCC(C)C)nc3ccsc3c2=O)cc1	Bead autofluor 21316
O=C(Nc1ccccc1)c1cc2c(=O)c3ccccc3oc2nc1C(F)(F)F	none
CCc1cccc(CC)c1N(COC)C(=O)Cn1nnc2ccccc21	SARS 3CLpro inh-1 12 | SARS 3CLpro inh-2 13
CCOC(=O)Cn1c(=O)cnc2ccccc21	none
Cc1ccc(CNc2ncccc2-c2nc3cc(Cl)ccc3o2)cc1	Bead autofluor 22598
Cc1cc(C)n(C(=O)c2ccc(C)c(Br)c2)n1	SARS 3CLpro inh-1 14 | SARS 3CLpro inh-2 13
CN(Cc1c(C(=O)N/N=C/c2cccc(O)c2)nnn1-c1nonc1N)c1ccccc1	none
Cc1ccc(CN2C(=O)CSc3ccc(C(=O)NCCN4CCOCC4)cc32)cc1	SARS 3CLpro inh-1 19 | SARS 3CLpro inh-2 inactive
Cc1cc2n(n1)C(c1ccccc1)Nc1ccccc1-2 (stereo not given)	Bead autofluor 16831 (no result: BJeLR viability)
COc1cc2[nH]c(=O)n(Cc3ccccc3Cl)c(=O)c2cc1OC	none
C[C@H](CO)N1C[C@H](C)[C@@H](CN(C)Cc2ccc(C(=O)O)cc2)Oc2ccc(NS(=O)(=O)c3cn(C)cn3)cc2C1=O	none (no result: BJeLR viability, SARS 3CLpro inh-1)
CN(C)c1nc(N)nc(-c2nc3ccccc3s2)n1	SARS 3CLpro inh-1 13 | SARS 3CLpro inh-2 inactive
CCC(C)(C)n1nnnc1C(c1cc2cc(OC)c(OC)cc2[nH]c1=O)N1CCc2ccccc21 (stereo not given)	Bead autofluor 24005
O=C(C1CC1)n1cc(C(=S)N2CCOCC2)c2ccccc21	none
Cc1cc(C)c(S(=O)(=O)/N=C2\C=C(Nc3ccc(C(=O)O)cc3)C(=O)c3ccccc32)c(C)c1	SARS 3CLpro inh-1 13 | SARS 3CLpro inh-2 inactive
CCOc1cc(C(=O)Nc2ncn[nH]2)cc(OCC)c1OCC	none
CNC(=O)N(O)C1N(/N=C/c2cccs2)C(=S)SC1(C)C (stereo not given)	SARS 3CLpro inh-1 13 | SARS 3CLpro inh-2 inactive

From PubChem BioAssay
